Each structure is given as a SMILES string. Calls of active or inactive are those of the source.

Assay [1] relates to Plasmodium falciparum Sir2 (PF13_0152, Sir2A). In words: pfSir2 binders on small-molecule microarrays, primary screen, biochemical, small-molecule microarray, 635 nm fluorescence (AID 1098).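 Further: score merges spot fluorescence intensity with its signal-to-noise ratio.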 The following applies: small-molecule microarray binding, fluorescence 635 nm; higher = more signal.
Assay [2] can be described thus: small-molecule microarray binders of probe aDKK1, primary screen, biochemical, biotinylated probe, 635/667 nm fluorescence (AID 1099).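 Further: score merges 667nm spot fluorescence with signal to noise across triplicate slides; reference of the scale not given here.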 The following applies: higher = more signal.
The nature of assay [3]: small-molecule microarray binders of probe aCHRDL2, primary screen, biochemical, biotinylated probe, 635/667 nm fluorescence (AID 1100). The following applies: higher = more signal.
Assay [4] can be described thus: splicing luciferase reporter signal modulators, primary screen, spliceosome inhibition project, cell-based, HEK293, splice +/- reporter (AID 1101).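 Further: HEK293 cells carrying a splicing-competent luciferase reporter gene; test concentration not given here.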 The following applies: luminescence, 24 h, higher = more signal, called active from +8 up or from −8 down. A general note: Reporter assays use an easily measured gene product as a stand-in for the process of interest.
The target of assay [5] is Fibroblast growth factor 10 (Homo sapiens) (UniProt O15520). The assay is described as follows: FGF10 binders on small-molecule microarrays, primary screen, biochemical, small-molecule microarray, 635 nm fluorescence (AID 1102). The following applies: FGF10 binding, fluorescence 635 nm, higher = more signal.
For assay [6], the system named is glycogen synthase kinase-3 (GSK3A per assay name; protocol says GSK3B). In words: GSK3 binders on small-molecule microarrays, primary screen, biochemical, small-molecule microarray, 635 nm fluorescence, GSK3A (AID 1103). Further: the record names both GSK3A and GSK3B. The following applies: small-molecule microarray binding, fluorescence 635 nm; higher = more signal.
In assay [7] the target is Epidermal growth factor receptor (Homo sapiens) (UniProt P00533). In words: EGFR binders on small-molecule microarrays, primary screen, biochemical, small-molecule microarray, 635 nm fluorescence (AID 1104).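 Further: score merges 667 nm emission intensity with spot signal to noise over triplicate slides.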 The following applies: EGFR binding, higher = more signal.
Assay [8] deals with Follistatin-related protein 3 (Homo sapiens) (UniProt O95633). The assay is described as follows: FSTL3 binders on small-molecule microarrays, primary screen, biochemical, small-molecule microarray, 635 nm fluorescence (AID 1105).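 Further: score merges emission near 667 nm and signal to noise per printed spot across three slides.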 The following applies: FSTL3 binding, higher = more signal.
For assay [9], the target named is Dickkopf-related protein 1 (Homo sapiens) (UniProt O94907). In words: DKK1 binders on small-molecule microarrays, primary screen, biochemical, small-molecule microarray, 635 nm fluorescence scan (AID 1106).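 Further: score merges emission near 667 nm with signal to noise over three replicate slides.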 The following applies: DKK1 binding, higher = more signal.
The subject of assay [10] is Inhibin beta A chain (activin A). The assay is described as follows: INHBA (activin A) binders on microarrays, primary screen, biochemical, small-molecule microarray, 635 nm fluorescence scan (AID 1107).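 Further: mouse activin A protein probed at 4.33 µg/mL on printed slides; score merges bound-protein fluorescence near 667 nm with spot signal-to-noise.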 The following applies: small-molecule microarray binding, higher = more signal.

Sequence of Fibroblast growth factor 10 (Homo sapiens) (O15520 whole entry, looked up): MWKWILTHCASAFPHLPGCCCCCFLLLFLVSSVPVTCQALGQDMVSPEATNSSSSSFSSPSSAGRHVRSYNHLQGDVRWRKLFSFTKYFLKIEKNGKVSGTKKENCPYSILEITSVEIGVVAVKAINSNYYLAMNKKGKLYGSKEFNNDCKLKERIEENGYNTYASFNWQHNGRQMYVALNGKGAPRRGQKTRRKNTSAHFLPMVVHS
Sequence of Dickkopf-related protein 1 (Homo sapiens) (O94907 whole entry, looked up): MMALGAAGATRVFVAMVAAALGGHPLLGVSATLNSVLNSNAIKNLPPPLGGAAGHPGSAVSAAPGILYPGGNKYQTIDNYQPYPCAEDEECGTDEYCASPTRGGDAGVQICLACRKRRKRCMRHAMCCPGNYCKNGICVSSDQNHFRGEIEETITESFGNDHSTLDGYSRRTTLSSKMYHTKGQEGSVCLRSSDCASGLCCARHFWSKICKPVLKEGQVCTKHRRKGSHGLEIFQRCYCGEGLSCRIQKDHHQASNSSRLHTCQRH
Sequence of Follistatin-related protein 3 (Homo sapiens) (O95633 whole entry, looked up): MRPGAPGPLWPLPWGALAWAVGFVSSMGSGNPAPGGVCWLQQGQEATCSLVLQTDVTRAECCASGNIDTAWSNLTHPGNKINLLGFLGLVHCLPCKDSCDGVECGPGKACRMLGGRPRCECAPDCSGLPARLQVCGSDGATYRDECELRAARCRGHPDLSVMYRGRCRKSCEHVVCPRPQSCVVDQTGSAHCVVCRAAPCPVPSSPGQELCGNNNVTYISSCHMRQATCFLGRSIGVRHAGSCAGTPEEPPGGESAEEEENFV
Sequence of Epidermal growth factor receptor (Homo sapiens) (P00533 whole entry, looked up): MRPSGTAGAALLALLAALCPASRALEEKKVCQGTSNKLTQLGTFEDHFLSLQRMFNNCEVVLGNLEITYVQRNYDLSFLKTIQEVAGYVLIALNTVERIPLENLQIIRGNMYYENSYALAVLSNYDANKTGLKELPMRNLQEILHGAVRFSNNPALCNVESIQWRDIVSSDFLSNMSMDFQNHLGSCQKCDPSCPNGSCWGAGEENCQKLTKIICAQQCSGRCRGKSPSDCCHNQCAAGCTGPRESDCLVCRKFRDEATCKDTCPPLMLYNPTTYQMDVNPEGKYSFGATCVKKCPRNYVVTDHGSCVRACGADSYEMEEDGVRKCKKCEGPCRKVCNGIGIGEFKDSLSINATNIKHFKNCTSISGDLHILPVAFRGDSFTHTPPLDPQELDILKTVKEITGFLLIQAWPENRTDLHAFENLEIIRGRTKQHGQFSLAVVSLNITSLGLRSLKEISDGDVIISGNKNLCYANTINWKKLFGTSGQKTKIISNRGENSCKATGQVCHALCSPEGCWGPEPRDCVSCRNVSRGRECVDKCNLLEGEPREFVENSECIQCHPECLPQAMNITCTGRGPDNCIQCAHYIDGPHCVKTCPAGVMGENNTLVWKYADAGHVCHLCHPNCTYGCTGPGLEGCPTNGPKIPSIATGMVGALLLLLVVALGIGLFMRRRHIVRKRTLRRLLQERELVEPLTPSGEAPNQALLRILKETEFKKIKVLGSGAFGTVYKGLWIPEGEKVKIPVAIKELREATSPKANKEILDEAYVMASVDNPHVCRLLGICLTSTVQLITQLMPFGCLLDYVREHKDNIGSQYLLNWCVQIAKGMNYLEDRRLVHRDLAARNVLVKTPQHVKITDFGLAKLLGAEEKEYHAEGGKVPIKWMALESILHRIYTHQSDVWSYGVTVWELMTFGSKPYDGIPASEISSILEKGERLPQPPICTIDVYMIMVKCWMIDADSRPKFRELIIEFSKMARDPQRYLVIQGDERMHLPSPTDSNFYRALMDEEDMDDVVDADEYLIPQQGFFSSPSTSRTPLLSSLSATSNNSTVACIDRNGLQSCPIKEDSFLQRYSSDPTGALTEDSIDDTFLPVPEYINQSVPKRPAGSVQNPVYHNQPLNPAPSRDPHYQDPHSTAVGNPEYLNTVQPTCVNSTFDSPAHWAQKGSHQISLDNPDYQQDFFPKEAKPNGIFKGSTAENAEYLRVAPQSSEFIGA

Turning to `C=C(/C(=C/C[C@H](OC(=O)c1ccncc1)c1ccccc1OCCO)c1cnc2ccccc2c1)C(C)C`, the composite z-score in assay [1] is 1.06; in [2], -0.117; in [3], 0.37; in assay [5], 1.47; in assay [6], 1.06; in assay [7], 1.15. For the same molecule, the composite z-score in assay [8] came to 1.59; in [9], 1.07; in [10], 1.72. Further, the z-score in assay [4] is 0.82 (inactive).
With `[N-]=[N+]=NCc1ccccc1C[C@]1(C(=O)N2CCOCC2)COC(c2ccc(OCCCO)cc2)=N1`, the composite z-score in assay [1] is 0.947; in assay [2], 1.05; in assay [3] it was 1.05; in assay [5] it was 0.396; in assay [6], 0.935; in assay [7] it was -0.505. In addition, the composite z-score in assay [8] was 0.0724; in [9], -0.921; in assay [10], 0.983. Moreover, in assay [4], the z-score is -0.363 (inactive).
With `O=C1c2ccccc2[C@](Cc2ccccc2I)(C(=O)NC2CC2)[C@H](c2ccc(CO)cc2)N1Cc1ccccc1C(F)(F)F`, the composite z-score in assay [1] is 1.43; in assay [2] it was -0.349; in [3] it was 0.768; in assay [5] it was 0.535; in assay [6] it was -0.265; in [7], -0.922. The composite z-score in assay [8] is 0.32; in assay [9], -0.74; in assay [10], -0.771. For the same molecule, the z-score in [4] was -0.987 (inactive).
For `C=CCN1C(=O)[C@@]2(O[C@@H](CCO)[C@H]([Si](C)(C)c3ccc(OC)cc3)[C@H]2C)c2cc(N3CCOC3=O)ccc21`, the composite z-score in [1] was 0.392; in [2], 0.0757; in [3], 0.213; in assay [5] it was -0.0196; in assay [6], 0.612; in [7], -0.114. Further, the composite z-score was 0.0282 in assay [8], -0.381 in assay [9] and -0.171 in assay [10]. Besides, in assay [4], the z-score is -0.887 (inactive).
As to `CC(C)=CCCC(C)=CC(O)C1C=CC2C(=O)N(c3ccccc3)C(=O)C2N1Nc1ccccc1F` (stereo not given), the composite z-score came out at 1.33 in [1]; 0.0643 in assay [2]; 0.0744 in assay [3]; 0.85 in assay [5]; 0.403 in [6]; 0.329 in assay [7]. The composite z-score in [8] was 0.587; in assay [9] it was -0.0093; in assay [10], 0.418. Also, in assay [4], the z-score is -0.652 (inactive).
Consider `O=C1C2C=CC(C(O)c3ccc4c(c3)OCO4)N(Nc3ccccc3)C2C(=O)N1c1ccccc1` (stereo not given), for which the composite z-score was 1.41 in assay [1]; 0.45 in assay [2]; 1.09 in assay [3]; 0.781 in assay [5]; -0.157 in [6]; -0.0637 in assay [7]. The composite z-score is 0.71 in assay [8], -0.541 in assay [9] and 0.477 in assay [10]. The z-score in [4] was 0.243 (inactive).
With `C=C(COC)C(=O)CC[C@H](OC(=O)c1cccnc1)c1ccc(CO)o1`, the composite z-score in assay [1] was 1.44; in assay [2], -0.424; in [3], -0.686; in assay [5], 0.905; in assay [6], 0.596; in assay [7], 0.393. Besides, the composite z-score was found to be 1.3 in [8], 1.42 in [9] and 0.488 in assay [10]. Besides, the z-score in assay [4] was 0.591 (inactive).
As to `COCCOC(=O)N1C(=O)[C@@]2(c3cc(C#Cc4ccc(OC)cc4)ccc31)[C@H](c1ccc(OCCO)cc1)N1[C@H](c3ccccc3)[C@H](c3ccccc3)OC(=O)[C@H]1[C@@H]2C(=O)Nc1nc2ccccc2s1`, the composite z-score is 0.181 in assay [1]; 0.636 in assay [2]; 0.533 in assay [3]; 1.06 in [5]; 0.506 in assay [6]; 0.397 in assay [7]. Further, the composite z-score in assay [8] is 0.805; in assay [9] it was 0.154; in [10], 0.598. Further, in assay [4], the z-score was -0.697 (inactive).
As for `CCOC(=O)C1=CC[C@@H](c2ccccc2)N(S(=O)(=O)c2ccc(C)cc2)[C@H]1C=Cc1ccccc1`, the composite z-score in assay [1] was 1.66; in assay [2], 0.37; in assay [3] it was 1.03; in assay [5], 0.322; in assay [6], 0.193; in assay [7] it was -0.647. Further, the composite z-score in assay [8] is -0.745; in assay [9], -0.548; in assay [10], 0.58. In addition, the z-score in assay [4] was 0.151 (inactive).
As to `CCN(CC)c1ccc(N2CC=CC34O[C@@H]5C=CCCOC(=O)C5[C@H]3C(=O)N(CCO)[C@@H]4C2=O)cc1` (stereo not given in full), the composite z-score in assay [1] is -0.0437; in assay [2] it was -0.289; in assay [3] it was 0.269; in assay [5], -0.504; in assay [6], -0.908; in assay [7], -0.869. Moreover, the values for the composite z-score in assay [8], in assay [9] and in assay [10] were -1.45, -0.351 and -0.589, respectively. Moreover, the z-score in assay [4] was -0.688 (inactive).
Consider `[N-]=[N+]=NCc1ccccc1[C@@H]1OC(c2ccc(OCCCO)cc2)=N[C@]1(Cc1ccccc1N=[N+]=[N-])C(=O)NCCN1CCOCC1`, for which the composite z-score in assay [1] was determined as 1.54; in assay [2], 0.251; in [3] it was 0.851; in assay [5], 1.51; in assay [6], 1.34; in assay [7], 0.218. Also, the results for the composite z-score in [8], in [9] and in assay [10] were 1.23, 0.331 and 0.533, respectively. In addition, in [4], the z-score was -0.312 (inactive).
Take `O=C(NCCN1CCOCC1)[C@@H]1c2ccccc2C(=O)N(Cc2ccccc2)[C@H]1c1ccc(CO)cc1`: the composite z-score is 0.84 in [1]; -0.117 in assay [2]; 0.82 in assay [3]; -0.765 in assay [5]; -1.13 in assay [6]; -1.81 in assay [7]. Further, the composite z-score in [8] is -0.481; in assay [9], -0.667; in [10], 0.269. Moreover, the z-score in assay [4] is -0.316 (inactive).
Regarding `C=CCC(OC(C)=O)[C@@H]1[C@@H](N(Cc2ccc(-c3ccccc3)cc2)C(=O)Cc2ccc(F)cc2)c2cc(OCCCO)ccc2N1C(=O)Cc1ccc2ccccc2c1` (stereo not given in full), the composite z-score in assay [1] is -0.261; in assay [2], -0.0697; in assay [3] it was 0.652; in assay [5], -0.13; in [6] it was -0.199; in assay [7], -0.113. In addition, the composite z-score was -0.507 in assay [8], -0.117 in assay [9] and 1.3 in assay [10]. The z-score in assay [4] is -0.681 (inactive).
Turning to `O=C(O)[C@H]1C[C@H]2C(=O)N[C@@H](Cc3ccccc3)C(=O)N2[C@H]1c1cccc(OCCO)c1`, the composite z-score in assay [1] came to 0.348; in assay [2], 0.507; in assay [3], 0.198; in [5], 0.986; in assay [6], 0.874; in assay [7] it was 0.391. Moreover, the composite z-score in [8] was 1.2; in assay [9], 1.17; in assay [10], 0.206. Also, in [4], the z-score was -0.129 (inactive).
`COCCOC(=O)N1C(=O)[C@@]2(c3cc(C#Cc4ccc(OC)cc4)ccc31)[C@H](C(=O)NC[C@H](O)c1ccccc1)[C@H]1C(=O)O[C@H](c3ccccc3)[C@H](c3ccccc3)N1[C@@H]2c1ccc(OCCO)cc1`: the composite z-score in [1] is 1.02; in [2], -0.0284; in [3], 0.236; in assay [5] it was 1.36; in [6] it was 1.3; in assay [7], 0.384. Besides, the composite z-score stood at 0.863 in assay [8], 0.324 in assay [9] and 0.269 in assay [10]. Besides, the z-score in assay [4] is -1.31 (inactive).
Take `CC(=O)NCCCC[C@@H]1NC(=O)[C@H]2C[C@@H](C(=O)NCCCCCNC(=O)CS)[C@@H](c3cccc(OCCO)c3)N2C1=O`: the composite z-score in assay [1] was 1.52; in assay [2], -0.136; in assay [3], 0.441; in assay [5], 0.349; in assay [6] it was 0.552; in assay [7] it was 0.39. For the same molecule, the figures for the composite z-score in [8], in assay [9] and in assay [10] were 0.397, 0.607 and 0.469, respectively. Further, the z-score in [4] was -0.293 (inactive).

The values above are taken from PubChem BioAssay.
